PNC inhibitor = perinucleolar compartment assembly inhibition; PC3M PTB-GFP, PNC prevalence imaging, 16 h; hits give low values; activity change (PNC), negative = inhibition, % at 10 µM; hit rate 3.1% among 140,000; AID 2417;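 active = readout at or below -70, meaning at least 70% loss of cells showing the perinucleolar compartment, a nuclear body marking cancer cells; inconclusive = readout between -30 and a set limit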;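 note: plate controls were DMSO wells for no effect and camptothecin positive control wells for full effect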
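PC3M cells stably expressing PTB-GFP, 750–1000 cells/well, treated 16 h at 37 °C with compound (23 nl of library stock), in duplicate. After paraformaldehyde fixation and Hoechst stain, imaged at 20x; PNC prevalence scored by image analysis.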
aGal spleen mod = inhibitors or activators of human alpha-galactosidase in spleen homogenate; P06280; human spleen homogenate, 4MU-alpha-Gal fluorescence, 40 min; Potency, µM (top dose mostly 80 µM), for the others: at the top dose activity change, negative = inhibition, actives largely listed as inhibitors; hit rate 0.008% among 240,000; AID 2107;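 note: potency is the fitted concentration of half-maximal effect; 0% = enzyme with vehicle and -100% = no enzyme basal signal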
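Spleen homogenate 1 ug + cpd (titration) + 4-MU-alpha-D-galactopyranoside 1 mM; 37C 40 min; 50 mM citrate/phosphate pH 5.0, 0.01% Tween-20; stop pH 10; fluorescence 365/440; AC50 via Hill.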
ALDH1A1 block = inhibitors of human aldehyde dehydrogenase 1A1 | P00352 | Purified ALDH1A1, NADH fluorescence, propionaldehyde substrate | Potency, µM (highest dose often 75.3 µM), inactives show top-dose activity, negative = inhibition, most hits filed as inhibitors | hit rate 7.3% among 220,000 | AID 1030; active = well fitted inhibition curve with a large enough effect, not every such curve was filed as active; inconclusive = small, poorly fitted or top-dose-only effect, or another doubt; inactive = no such curve, though single readings can be large or run the other way;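 note: potency is the fitted concentration of half-maximal effect; plate controls were no enzyme wells and a reference inhibitor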
Target sequence (P00352 whole entry, looked up): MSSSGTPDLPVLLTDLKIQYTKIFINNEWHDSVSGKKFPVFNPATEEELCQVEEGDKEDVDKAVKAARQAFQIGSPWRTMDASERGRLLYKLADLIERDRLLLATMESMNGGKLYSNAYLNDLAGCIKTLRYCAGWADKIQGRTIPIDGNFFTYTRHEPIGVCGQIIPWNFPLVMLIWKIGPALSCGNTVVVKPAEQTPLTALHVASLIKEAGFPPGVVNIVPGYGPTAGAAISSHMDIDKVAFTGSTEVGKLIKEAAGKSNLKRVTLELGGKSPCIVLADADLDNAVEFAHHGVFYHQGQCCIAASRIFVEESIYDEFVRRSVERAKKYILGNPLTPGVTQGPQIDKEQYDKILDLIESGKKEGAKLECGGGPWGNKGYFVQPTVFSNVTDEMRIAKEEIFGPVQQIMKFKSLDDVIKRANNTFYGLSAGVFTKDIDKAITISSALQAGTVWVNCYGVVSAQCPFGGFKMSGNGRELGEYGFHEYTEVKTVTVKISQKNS
HPGD block = inhibitors of human 15-hydroxyprostaglandin dehydrogenase (HPGD) | P15428 | purified HPGD, NADH fluorescence kinetic, PGE2 substrate | Potency, µM, for the others: at the top dose activity change, negative = inhibition, hits mostly inhibitors | hit rate 4.3% among 150,000 | AID 894; active = well fitted inhibition curve with a large enough effect, not every such curve was filed as active; inconclusive = small, poorly fitted or top-dose-only effect, or another doubt; inactive = no such curve, though single readings can be large or run the other way; note: potency is the fitted concentration of half-maximal effect
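20 nM HPGD preincubated 15 min at room temperature with compound in 50 mM Tris-HCl pH 8, 0.01% Tween 20. Started with 1 mM NAD+ and 30 uM prostaglandin E2; NADH fluorescence (360/450 nm) read 5 times over 30-s intervals, last minus first.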
GLA inh pH 4.5 = blocks human alpha-galactosidase A at pH 4.5 | purified enzyme, 4-MU-alpha-Gal fluorescence, pH 4.5 | 230,000 tested, under 10 active | AID 1467 | activity change, negative = inhibition, % at 105 µM;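 note: 0% = full activity with enzyme and -100% = basal without enzyme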
ALOX12 inhib = blocks human 12-lipoxygenase activity | Potency, µM (doses to about 57.1 µM), without a hit: at the top dose activity change, negative = inhibition, actives largely listed as inhibitors | purified 12-hLO, xylenol orange hydroperoxide absorbance | P18054 | AID 1452 | hit rate 0.12% among 150,000; note: potency is the fitted concentration of half-maximal effect; nearly all actives have a fitted effect of over 55% in size
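Xylenol orange chromogenic assay: hydroperoxide from 12hLO oxidises Fe(II), giving red-shifted Fe(III)-XO absorbance. Conditions: 150 nM enzyme, 40 uM arachidonic acid, 25 mM Hepes pH 7.0, 0.01% Triton X-100, 30 min, room temperature.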
* hit, by the source's call; ? = inconclusive; nt = not tested or not shown; [ ] = remark or other dose. An excerpt weighted towards active compounds, which were near 10% of everything screened. Unless noted, calls come from the whole dose curve; as a rule, active = well fitted curve in the direction sought with a large enough effect; inconclusive = small, poorly fitted or top-dose-only effect, or another doubt; inactive = no such curve, though single readings can be large; an effect the other way counts as inactive or inconclusive. Unless noted, % is set by controls: 0 for no effect and ±100 for the full control effect.

SMILES	PNC inhibitor	aGal spleen mod	ALDH1A1 block	HPGD block	GLA inh pH 4.5	ALOX12 inhib
Cc1ccc(S(=O)(=O)NCC(c2ccccc2)N2CCCCC2)cc1 (centres undefined)	nt	3%	-11%	nt	-4	nt
O=C(CSc1nnnn1-c1ccc2c(c1)OCCO2)OC1CCCCC1	-9	2%	5µM*	-25%	-7	-5%
CN1CCN(S(=O)(=O)c2ccc(NC(=O)COc3ccccc3Cl)cc2)CC1	nt	3%	3.2µM*	nt	5	nt
Cc1sc(NC(=O)C2CCCC2)c(C#N)c1C	?	3%	14µM*	10µM*	-3	-21%
O=C(CSc1nc2ccccc2c(=O)[nH]1)c1cccs1	?	-3%	-12%	13µM*	-3	-1%
Cc1cc(C)c(/C=C2/C(=O)Nc3ccccc32)[nH]1	nt	nt	nt	nt	nt	-8%
CC1CCN(C(=O)CSc2nnc(-c3cccnc3)n2C2CCCCC2)CC1	-2	-1%	?	22µM*	-4	6%
CCOc1ccc(/C=C2/SC(=S)N(C(C(=O)O)c3ccccc3)C2=O)cc1OCC (centres undefined)	nt	?	?	nt	-8	nt
O=C(NCc1n[nH]c(=S)n1-c1ccccc1)c1ccc(S(=O)(=O)N2CCCCC2)cc1	nt	0%	11µM*	nt	-2[21.1 µM]	nt
CCc1c(C)nc(SCC(=O)Nc2ccc3c(c2)OCCO3)[nH]c1=O	nt	-5%	11µM*	nt	0	nt
Cc1ccc(Nc2ccc(C(N)=O)cc2[N+](=O)[O-])cc1C	67	-6%	?	-21%	0	2%
Cc1ccc(/C=C/C(=O)Nc2nccs2)o1	-18	2%	?	25µM*	-2	-1%
CCOc1ccc(-c2csc(NC(=O)c3cccc(N4C(=O)CCC4=O)c3)n2)cc1	nt	-6%	nt	nt	-13	nt
CC(=O)[C@]1(O)Cc2c(O)c3c(c(O)c2[C@@H](O[C@H]2C[C@H](N)[C@H](O)[C@H](C)O2)C1)C(=O)c1c(O)cccc1C3=O	nt	-8%	-4%	-3%	-4	-4%[0.00818 µM]
Cc1cccc(C(=O)Nc2cccc(C(=O)N3CCOCC3)c2)c1	-108*	-2%	-7%	-11%	-15	-2%
Cc1ccc(/C=N/N2CCN(Cc3ccc(Cl)cc3)CC2)o1	-24	7%	7.9µM*	-35%	-8	-24%
CCCCNC(=S)N/N=C/C1=CCC2CC1C2(C)C (centres undefined)	-10	-4%	-13%	-16%	-4	?
Cc1ccc2nc(NCCN)c3ncc(C)n3c2c1	nt	3%	nt	nt	nt	nt
O=C1OC(Cc2ccccn2)C(O)=C1C1=NCCCCN1 (centres undefined)	7	-4%	8%	?	0	6%
O=C1c2ccccc2C(O)(c2ncc[nH]2)N1CCc1ccccc1 (centres undefined)	8	-5%	14µM*	-10%	6	-2%
CN(C)c1ccc(N=Nc2ccccc2C(=O)OCC(=O)NC2CCCC2)cc1	-115*	3%	-8%	nt	-12	-4%
CCCc1[nH]nc2c1C(c1cc(OC)cc(OC)c1)C(C#N)=C(N)O2 (centres undefined)	-12	6%	-8%	-26%	-4	-2%
Cc1ncc(CC(=O)n2cc(C(=O)c3cc(F)ccc3O)cn2)s1	73	3%	7.9µM*	-15%	6	1%
O=C(C1=C(O)C(=O)N(CCN2CCOCC2)C1c1ccccn1)c1cccs1 (centres undefined)	30	-1%	19µM*	-5%	-8	-12%
CN1C=CC=C/C1=C1\SC(=S)N(c2ccccc2)C1=O	19	3%	11µM*	-12%	-4	3%
CC(OC(=O)CNC(=O)c1ccc2c(c1)OCO2)C(=O)NCCC1=CCCCC1 (centres undefined)	?	5%	3%	18µM*	-4	-6%
CS(=O)(=O)Nc1cccc2[nH]ncc12	nt	2%	-6%	nt	2	nt
Nc1ncnc2c([C@@H]3O[C@@H](CO)[C@H](O)[C@@H]3O)nsc12	nt	nt	-12%[13.5 µM]	-5%	nt	3%[11.4 µM]
O=C1OCCC1S(=O)(=O)c1ccc2ccccc2c1 (centres undefined)	-18	-25%	-3%	nt	-3	-1%
Clc1ccc(-c2nnc3sc(Cc4cccs4)nn23)cc1	-9	12%	22µM*	-11%	-10	-6%

Screens (PubChem)
